A selection: hits, their analogues and other compounds. The true share with any hit is near 11%.
HP1b binding inh: blocks HP1-beta chromodomain binding to methylated histone tails. 390,000 compounds, 0.56% hits. AlphaScreen HP1-beta / biotin-H3K9me3 peptide binding. Potency, µM (series often up to 114 µM), inactives show at the highest dose activity change, negative = inhibition, hits mostly inhibitors; note: potency is the fitted concentration of half-maximal effect; nearly all actives have a fitted effect of over 70% in size
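AlphaScreen: HP1-beta (50 nM) preformed 30 min with biotin-H3(1-18)K9me3 peptide (50 nM) in PBS pH 7.4, 0.01% Tween-20. Compound added for 30 min at RT, then streptavidin donor/nickel chelate acceptor beads (10 ug/mL) for 30 min.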
BAZ2B inh: blocks human BAZ2B | Q9UIF8 | AlphaScreen BAZ2B-H3K14Ac peptide displacement | Potency, µM (highest dose often 114 µM), for the others: at the highest dose activity change, negative = inhibition, actives largely listed as inhibitors | 360,000 compounds, 4.4% hits; note: potency is the fitted concentration of half-maximal effect; % is set by controls: 0 for no effect and ±100 for the full control effect; nearly all actives have a fitted effect of over 60% in size
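Compounds, titrated to a top concentration of 110 uM, were incubated 30 min at room temperature with preformed BAZ2B/acetyl-K14 H3 peptide complex (50 nM each). Proximity signal was measured by AlphaScreen after 20 min with beads.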
G9a inh-1: blocks human histone lysine methyltransferase G9a; Q96KQ7; G9a H3K9 monomethylation, AlphaScreen, 2 h; Potency, µM (doses to about 102 µM), for inactives: at the highest dose activity, negative = inhibition, actives largely listed as inhibitors; 350,000 compounds, 8.8% hits; AID 504332; note: potency is the fitted concentration of half-maximal effect; % is set by controls: 0 for no effect and ±100 for the full control effect; nearly all actives have a fitted effect of over 75% in size
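Methyltransferase reactions run at room temperature for 2 h (20 nM enzyme, 500 nM biotin-H3K9 peptide, 20 uM SAM) after a 15 min compound preincubation; product detected by AlphaScreen beads and anti-H3K9me1 antibody.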
PLK1 PBD block: blocks phosphopeptide binding to human PLK1 polo-box domain. P53350. Plk1 PBD binding of FITC phosphopeptide, fluorescence polarization. Potency, µM, without a hit: max response, negative = inhibition, most hits filed as inhibitors. 360,000 compounds, 2.8% hits; note: potency is the fitted concentration of half-maximal effect; series mostly up to about 57 µM; % is set by controls: 0 for no effect and ±100 for the full control effect; nearly all actives have a fitted effect of over 65% in size
Target sequence (P53350 whole entry, looked up, the tested form may be a part): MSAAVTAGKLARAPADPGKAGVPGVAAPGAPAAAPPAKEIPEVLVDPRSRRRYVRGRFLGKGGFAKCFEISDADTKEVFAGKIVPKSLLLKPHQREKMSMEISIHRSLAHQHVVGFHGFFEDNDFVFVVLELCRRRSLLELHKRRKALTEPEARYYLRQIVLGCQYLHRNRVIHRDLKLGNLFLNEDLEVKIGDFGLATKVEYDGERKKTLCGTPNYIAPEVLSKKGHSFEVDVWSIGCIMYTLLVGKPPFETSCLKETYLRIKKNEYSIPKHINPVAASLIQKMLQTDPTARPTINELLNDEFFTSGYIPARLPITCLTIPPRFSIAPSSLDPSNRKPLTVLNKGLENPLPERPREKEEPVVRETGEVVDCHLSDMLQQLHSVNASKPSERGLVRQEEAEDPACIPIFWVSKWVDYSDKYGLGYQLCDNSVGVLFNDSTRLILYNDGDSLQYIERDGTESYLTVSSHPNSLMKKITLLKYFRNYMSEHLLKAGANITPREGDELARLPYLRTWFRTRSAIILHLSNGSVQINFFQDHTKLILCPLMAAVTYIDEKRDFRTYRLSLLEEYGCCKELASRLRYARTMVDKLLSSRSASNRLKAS
VDR inh: inhibitors of human vitamin D receptor. P11473. VDR-SRC2-3 peptide fluorescence polarization, 2 h. Potency, µM, inactives show max response, negative = inhibition, actives largely listed as inhibitors. 400,000 compounds, 0.93% hits; note: potency is the fitted concentration of half-maximal effect; % is set by controls: 0 for no effect and ±100 for the full control effect
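After 23 nl compound addition and a short centrifugation, plates sat for 2 hours at ambient temperature; polarization of fluorescence then indicated loss of VDR binding to peptide SRC2-3.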
JMJD2A Tudor: blocks the human JMJD2A Tudor domain; Potency, µM (doses to about 114 µM), for inactives: at the highest dose activity change, negative = inhibition, actives largely listed as inhibitors; AlphaScreen JMJD2A-Tudor / H3K4me3 peptide binding; O75164; 390,000 compounds, 4.4% hits; note: potency is the fitted concentration of half-maximal effect; % is set by controls: 0 for no effect and ±100 for the full control effect; nearly all actives have a fitted effect of over 50% in size
G9a inh-2: inhibits human G9a histone lysine methyltransferase, hit confirmation; 370 compounds, 89% hits; G9a H3K9 monomethylation, AlphaScreen, 2 h; Potency, µM, hits mostly inhibitors; shares compounds with JMJD2A Tudor; note: potency is the fitted concentration of half-maximal effect; nearly all actives have a fitted effect of over 65% in size
RGS4 inh: confirmation of human RGS4 inhibitors. shares compounds with JMJD2A Tudor. RGS4 GAP activity, Transcreener GDP fluorescence polarization. Potency, µM, most hits filed as inhibitors. 25 compounds, 80% hits. AID 602388
An asterisk follows results filed as active; ? = inconclusive; . = not tested or not shown; [ ] = remark or other dose. Calls come from the whole dose curve; as a rule, active = well fitted curve in the direction sought with a large enough effect; inconclusive = small, poorly fitted or top-dose-only effect, or another doubt; inactive = no such curve, though single readings can be large; an effect the other way counts as inactive or inconclusive.

SMILES | HP1b binding inh | BAZ2B inh | G9a inh-1 | PLK1 PBD block | VDR inh | JMJD2A Tudor | G9a inh-2 | others
CCOC(=O)N1CCc2c(sc(NCc3cccc(F)c3)c2C(=O)Nc2ccc(OCC)cc2)C1 | -13% | ? | 2µM* | . | -25% | ? | 3.6*
CCN1CCOC(=O)C1CC(=O)Nc1cc(Cl)ccc1C (stereo not drawn) | 16% | -22% | 0.71µM* | . | ? | -15% | 6.3*
CN(C)c1ccc(NC(=O)CN2CCN(c3ccc(F)cc3)CC2)cc1 | 5% | -27% | ? | -12% | -21% | -18% | .
NC(=O)c1ccc(NC(=O)C2CC(=O)N(c3ccc4c(c3)OCCO4)C2)cc1 (stereo not drawn) | 6% | -6% | 6%[12.7 µM] | 0% | -25% | -11% | .
COc1cccc(NC(=O)Cn2cc(C(=O)c3ccc(C)cc3)c(=O)c3cc(OC)ccc32)c1 | 21% | -32% | ? | . | -4% | ? | .
O=C(Nc1ccc(CN2CCCCC2)cc1)c1sc2ccccc2c1Cl | -14% | -28% | ? | -14% | 12% | -27% | .
Cn1c2cc(C#N)sc2c2cnn(Cc3ccccc3F)c(=O)c21 | . | . | . | . | . | -13% | .
CC(NS(=O)(=O)c1ccc(Cl)cc1)C(=O)OCC(=O)Nc1ccc(N(C)C)cc1 (stereo not drawn) | -34% | ? | 2.5µM* | -5% | ? | ? | 4*
CCOC(=O)N1CCc2c(sc(NCc3sccc3C)c2C(=O)Nc2cc(OC)ccc2OC)C1 | ? | ? | 2.8µM* | . | -17% | 11µM* | 5.8*
CCOc1ccc(NC(=O)c2c(NCc3cccnc3)sc3c2CCC(C)C3)cc1 (stereo not drawn) | -1% | ? | 2.2µM* | . | ? | 16µM* | 1.3*
CN(C)c1ccc(C(c2nnnn2CCOC(=O)Nc2ccc(Cl)cc2)N2CCOCC2)cc1 (stereo not drawn) | ? | 45µM* | ? | -5% | ? | ? | 18*
Cc1sc(NC(=S)NC(=O)c2ccc(C(C)(C)C)cc2)c(C#N)c1C | -10% | -37% | ? | ? | 8% | -20% | .
COc1ccc(-n2nnnc2C(c2cccs2)N2CCN(C/C=C/c3ccccc3)CC2)cc1 (stereo not drawn) | . | . | . | 1% | . | . | .
CCN(Cc1ccncc1)Cc1c(O)ccc2ccccc12 | ? | -29% | 1.4µM* | 2.7µM* | -26% | 79µM* | 0.36*
CCOC(=O)c1cnc(-n2nc(C)cc2C)nc1Nc1ccc(N(C)C)cc1 | ? | 1.8µM* | 0.89µM* | -11% | -19% | 1.1µM* | 1.6*
CN(C)c1ccc(NC(=O)C2(c3cccs3)CCOCC2)cc1 | -15% | 40µM* | 2.8µM* | . | 3% | ? | 7.1*
CCN(CC)c1ccc(NC(=O)c2cnn3c(C(F)F)cc(-c4ccccc4)nc23)cc1 | ? | 2.5µM* | 2µM* | . | -29% | 8.9µM* | 4.6*
CC(C)(C)OC(=O)NCCCC[C@H](NC(=O)c1[nH]cnc1C(=O)N[C@@H](Cc1ccccc1)C(=O)OCc1ccccc1)C(=O)OC(C)(C)C | 25% | . | . | -10% | -4% | ? | .
O=C(CSc1n[nH]c(-c2ccco2)n1)Nc1ccccc1 | 6% | -35% | -48% | -8% | -4% | -21% | .
O=C1NC[C@@H](CCCCN2CCN(CCc3ccccc3)C(=O)C2=O)N(CCC2CCCCC2)C1=O | . | . | . | 2% | . | . | .
CCn1c2ccccc2c2cc(NC(=O)N3CCOCC3)ccc21 | -11% | ? | ? | -1% | -5% | -18% | 10*
CCOC(=O)c1ccc(S(=O)(=O)N2CCN(Cc3cc4c(cc3O)OCO4)CC2)cc1 | 11% | -34% | 0.4µM* | -16% | -7% | -21% | 0.89*
C(=C\c1ccco1)/C1=NN(c2ccccc2)C(c2ccco2)C1 (stereo not drawn) | 55% | ? | -1%[59 µM] | 1% | -27% | 31% | .
O=C(Nc1nc2ccsc2c(=O)s1)c1ccc(F)cc1Cl | -19% | -5% | -8% | -12% | -17% | ? | .
CCOC(=O)N1CCc2c(sc(NCc3ccc(OC)c(Br)c3)c2C(=O)Nc2cc(OC)ccc2OC)C1 | ? | -31% | 1.6µM* | . | -3% | ? | 1.8*
SMILES | HP1b binding inh | BAZ2B inh | G9a inh-1 | PLK1 PBD block | VDR inh | JMJD2A Tudor | G9a inh-2 | others
COCCn1nnnc1C(c1ccc(O)c(OC)c1)N1CCc2ccccc2C1 (stereo not drawn) | ? | ? | ? | -18% | -20% | ? | 0.71*
O=C(Nc1nc(-c2ccccn2)cs1)c1cccc(-n2cnnn2)c1 | 105% | 50µM* | 10%[59 µM] | -15% | -19% | 79µM* | . | RGS4 inh=?
Cc1nn(-c2ccccn2)c2c1C(=O)C(Br)CC2 (stereo not drawn) | ? | . | 1.3µM* | 3µM* | 18µM* | 13µM* | 0.25*
CCS(=O)(=O)N1CCN(Cc2ccccc2OC)CC1 | ? | 22µM* | 2.5µM* | 2% | 3% | 3.2µM* | ?
Cc1cccc(C)c1C(O)c1ncc(-c2cccc3ccccc23)[nH]1 (stereo not drawn) | . | . | . | -3% | . | . | .
COc1cccc(-c2cncnc2NCc2cccnc2)c1 | . | . | -6%[0.501 µM] | . | ? | . | . | RGS4 inh=30*
Cc1cc(C)cc(NC(=O)Cc2csc(COc3cccc(C)c3)n2)c1 | 44% | ? | -1%[59 µM] | . | 20% | 4% | .
O=C(/C=C/c1ccccc1)C1=C(O)C(=O)N(CCO)C1c1ccc2c(c1)OCO2 (stereo not drawn) | 4% | -26% | ? | -7% | -4% | ? | .
COc1cc(OC)c(C(=O)CCCN2CCCC2)c(OC)c1 | 21% | 8% | ? | -2% | -14% | -6% | 9.6*
COc1ccc(/C(C)=N/N2CCCCC2)c(O)c1 | 40% | 2% | 8% | 0% | -9% | 14% | .
O=C(Nc1sc2c(c1C(=O)Nc1cccc(Cl)c1)CCCC2)c1cccs1 | -19% | -35% | 1.6µM* | . | 25µM* | 71µM* | 4.1*
CC(C)c1ccc(CN(Cc2ccco2)c2cnc(S(C)(=O)=O)nc2C(=O)Nc2ccccc2)cc1 | 4% | ? | ? | . | 5% | ? | .
c1ccc(Oc2cccc(OCCn3cncn3)c2)cc1 | -55% | 40µM* | 1.8µM* | -8% | -1% | 25µM* | 28*
Cc1nnc(N2CCCC(C(=O)NCCc3ccccc3)C2)c2nn(-c3ccccc3)c(C)c12 (stereo not drawn) | 11% | -13% | -5%[59 µM] | . | 13% | -6% | .
CNc1ncnc2c1ncn2[C@H]1CN(Cc2ccc(Cl)cc2)C[C@@H](CO)O1 | . | . | . | -5% | . | . | .
COc1ccc(Cn2c(SCc3ccc(C(=O)NC4CCCCC4)cc3)nc3ccncc32)cc1 | 12% | -36% | -20%[59 µM] | . | -6% | -21% | .

Source: PubChem BioAssay (National Center for Advancing Translational Sciences (NCATS))
